Eya2 inh = qHTS Assay for Inhibitors of the Phosphatase Activity of Eya2. 0.006% of 330,000 active. AID 488837, 2010. Potency, µM (highest dose often 76.9 µM), inactives show at the highest dose activity, negative = inhibition, usual class: inhibitors. recombinant Eya2, OMFP fluorescence dephosphorylation (OMFP is methylfluorescein phosphate). Protein phosphatase EYA2 (Homo sapiens), O00167; also: potency is read from the fitted curve at half-maximal effect
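Eya2 (0.2 uM) preincubated 10 min at ambient with compound, then OMFP substrate added at 50 uM; 10 min reaction in 50 mM HEPES pH 7.5, 50 mM NaCl, 5 uM MgCl2, 0.05% BSA, 1 mM DTT. Fluorescence read at Ex 485/Em 525 nm.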
PI4K2A block = qHTS for small molecular inhibitors of PI4K2A; purified PI4K2A, ADP-Glo luminescence, 1 h; stronger effect = lower value; activity change, negative = inhibition, % at 76.9 µM; 0.13% of 420,000 active; AID 1346378, 2018; in the data active = activity change below about -50%; inconclusive = mostly about -30% to -49%;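 also: -100% = wells without enzyme as full effect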
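PI4K2A activity was measured by ADP-Glo luminescence: enzyme (4 ug/mL stock) and phosphatidylinositol (1.2 mM stock) in Tris pH 7.5/MgCl2/EGTA/Triton X-100 buffer were reacted with ATP (300 microM stock) for one hour at ambient temperature.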
USP2a block = qHTS Assay for Inhibitors of Ubiquitin-specific Protease USP2a Using CHOP2 as the Reporter; 0.01% of 330,000 active; USP2 core, Ub-CHOP2 coupled fluorogenic reporter, 485/531; Ubiquitin carboxyl-terminal hydrolase 2 (Homo sapiens), O75604; Potency, µM (series often up to 38.3 µM), without a hit: at the top dose activity change, negative = inhibition, hits mostly inhibitors;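 also: potency is read from the fitted curve at half-maximal effect; plate controls were DMSO wells for no effect and full inhibition by NEM control for full effect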
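Deubiquitinase activity read as fluorescence (485/531 nm) after Ub-CHOP2 cleavage activates the enterokinase reporter on its substrate; USP2 core 10nM, Ub-CHOP2 and substrate 25nM each, 30min compound preincubation then 60min RT; data normalized to NEM, curves fitted.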
Coupling enz = qHTS Assay for Inhibitors of Fructose-1,6-bisphosphate Aldolase from Giardia Lamblia: Coupling assay counterscreen | AID 2472, 2010 | coupling enzyme system counterscreen, AmpLite Red fluorescence | 0.67% of 290,000 active | activity change, negative = inhibition, % at 58.2 µM, hits read low; in the data active = activity change below about -30%
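Final compound at 57.5 uM, incubated 10 min at RT with coupling enzyme reagent (glyceraldehyde-3-phosphate), then 20 min with substrate and AmpLite Red detection. Fluorescence read at 525/598 nm; tests interference with the coupling assay, not aldolase inhibition.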
USP1-UAF1 inh = Inhibitors of USP1/UAF1: Primary Screen | Ubiquitin carboxyl-terminal hydrolase 1 (Homo sapiens), O94782 | recombinant USP1/UAF1, Ub-Rhodamine cleavage fluorescence | Potency, µM (top dose mostly 57.1 µM), without a hit: at the highest dose activity change, negative = inhibition, hits mostly inhibitors | 0.23% of 390,000 active | AID 743255, 2014; also: potency is read from the fitted curve at half-maximal effect; nearly all actives have a fitted effect of over 60% in size
Target sequence (O94782 whole entry, looked up): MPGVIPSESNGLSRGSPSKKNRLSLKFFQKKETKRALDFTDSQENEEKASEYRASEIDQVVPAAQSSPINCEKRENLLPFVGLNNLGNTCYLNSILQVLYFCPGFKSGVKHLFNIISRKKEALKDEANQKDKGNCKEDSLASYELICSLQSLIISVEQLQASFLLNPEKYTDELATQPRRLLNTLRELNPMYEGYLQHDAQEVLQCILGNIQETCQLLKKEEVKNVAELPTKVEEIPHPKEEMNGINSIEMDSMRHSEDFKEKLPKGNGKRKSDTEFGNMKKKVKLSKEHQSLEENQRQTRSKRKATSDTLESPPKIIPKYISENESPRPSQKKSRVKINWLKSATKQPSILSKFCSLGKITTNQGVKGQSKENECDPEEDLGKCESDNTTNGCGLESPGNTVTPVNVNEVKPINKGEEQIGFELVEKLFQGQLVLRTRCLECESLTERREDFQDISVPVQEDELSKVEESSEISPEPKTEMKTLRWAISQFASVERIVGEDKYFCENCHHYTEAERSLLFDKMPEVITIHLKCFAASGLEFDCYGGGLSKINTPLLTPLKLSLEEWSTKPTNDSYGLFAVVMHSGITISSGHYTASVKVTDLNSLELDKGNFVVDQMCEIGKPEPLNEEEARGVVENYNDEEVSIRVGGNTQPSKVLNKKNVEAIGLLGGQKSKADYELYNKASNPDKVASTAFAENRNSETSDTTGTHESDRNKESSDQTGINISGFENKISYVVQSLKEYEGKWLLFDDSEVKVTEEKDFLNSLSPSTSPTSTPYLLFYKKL
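USP1/UAF1 complex at 1 nM was preincubated with compound for 15 min at room temperature, then Ub-Rho substrate (150nM final) was added. Fluorescence (480/540 nm) was read kinetically, 6 reads every 60 seconds.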
GALK inh = qHTS Assay for Inhibitors of Human Galactokinase (GALK) | Potency, µM (highest dose often 57.5 µM), for inactives: at the highest dose activity change, negative = inhibition, usual class: inhibitors | AID 1868, 2009 | Purified GALK, Kinase-Glo residual ATP luminescence | 0.007% of 270,000 active | P51570; also: potency is read from the fitted curve at half-maximal effect
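5 nM enzyme, 35 uM ATP, 100 uM galactose, 20 mM HEPES pH8.0, 5 mM MgCl2; 1 h RT; residual ATP by Kinase-Glo Plus luminescence, qHTS format.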
Active calls of the source: *; i = inactive; ? = inconclusive; · = no result shown; [ ] = another dose, or the depositor's remark. This is a sample that favours compounds with a hit; in the whole collection about 0.71% have one here. Unless noted, calls follow the shape of the dose curve; as a rule, active = well fitted curve in the direction sought with a large enough effect; inconclusive = small, poorly fitted or top-dose-only effect, or another doubt; inactive = no such curve, though single readings can be large; an effect the other way counts as inactive or inconclusive. Unless noted, % is scaled to controls: 0 for no effect and ±100 for the full control effect.

SMILES | Eya2 inh | PI4K2A block | USP2a block | Coupling enz | USP1-UAF1 inh | GALK inh
COc1ccc2c(c1)O[C@H](c1cccc(C(F)(F)F)c1)[C@@H](O)C2=O | · | · | · | 1 | · | ·
Cc1ccc(NC(=O)NC2CCCCC2)cc1Cl | -2% | -71* | 1% | 1 | -15% | 1%
C#CCOCCOCCOCCNc1nc(N2CCN(C(=O)CCCCCCCCCCNC(=O)[C@H]([C@@H](C)CC)n3cc(CCCCN=C(N)N)nn3)CC2)nc(N2CCN(C(=O)CCCCCCCCCCNC(=O)[C@H](CCCN=C(N)N)n3cc(C[C@@H](C)CC)nn3)CC2)n1 | -24% | · | 11µM* | · | · | ·
N#C/C(=C\c1ccc(-c2cc(Cl)ccc2Cl)o1)C(=O)Nc1cccc2ncccc12 | 5% | -53* | · | · | · | ·
COC(=O)c1c(C)sc(-c2c(-c3ccc4c(c3)OCCO4)[nH]c3c2c(=O)n(C)c(=O)n3C)c1O | · | 6 | · | · | -13% | ·
CCOC(=O)N/N=C1/C[C@@H](O)[C@@H](O)[C@@H]2[C@H]3C(=O)N(c4ccc(F)cc4F)C(=O)[C@@H]3CC[C@H]12 | · | · | · | -1 | · | ·
Cc1c(C(=O)N2CCCC2)oc2c1-c1[nH]ncc1CC2 | 5% | -2 | 1% | -49* | -15% | ·
Cc1ccc(NC2=CC(=O)C(=O)c3ccccc32)cc1 | -22% | -66* | -5% | -56* | 25µM* | -1%
CC1(C)CCC2=C(O1)c1ccccc1C(=O)C2=O | -23% | -52* | · | -56* | · | ·
CN1C(=O)/C(=C/c2ccccc2OCc2cccc(F)c2)N(C)C1=S | 3% | -1 | 0% | -37* | -17% | 4%
COC1=C(OC)C(=O)C(Sc2ccc3ccccc3c2)=CC1=O | · | -9 | · | · | -22% | ·
c1ccc(C2=Nn3c(Cn4nnc5ccccc54)nnc3SC2)cc1 | 16% | 2 | -2% | -14 | -17% | 6%
COC(=O)C1CCN(C2=C(NS(=O)(=O)c3ccc(Cl)cc3)C(=O)c3ccccc3C2=O)CC1 | 6% | -5 | -6% | -25 | ? | -1%
COc1cc(SC#N)ccc1N=Cc1c(C)[nH]n(-c2cccc3ccccc23)c1=O | 0% | -53* | -2% | 1 | -20% | 3%
Cc1cc(=O)n(-c2ccc(C(=O)O)cc2)[nH]1 | 9% | -56* | 1% | 5 | -24% | 1%
Cc1ccc2c(c1)C(=C(C#N)C#N)C(=O)N2CCN1CCOCC1 | 1% | 3 | 1% | -36* | -25% | -2%
COc1cccc(CNCCO)c1OCc1ccc(Cl)cc1 | 13% | 3 | 3% | 1 | -6% | -1%
COc1ccc(OC)c2[nH]c(=O)c(CCNS(=O)(=O)c3ccc(C)cc3)cc12 | 2% | -1 | -1% | -30* | -18% | 3%
CCSc1nnc(-c2ccncc2)o1 | 2% | -3 | 1% | · | -1% | -2%
CCOC(=O)CCCCC1=CC2=CC(=O)C(C)(O)C(=O)C2=CO1 (centres undefined) | · | · | · | -1 | · | ·
Cc1ccc(/C=N/n2c(-c3ccccc3)csc2=S)cc1 | · | 1 | · | · | · | ·
CN1/C(=C/C=C/c2n(C)c3cc([N+](=O)[O-])c([N+](=O)[O-])cc3[n+]2C)C(C)(C)c2ccccc21 | · | -75* | · | · | ? | ·
O=C(C1CCN(c2ncnc3c2sc2cccc(F)c23)CC1)N1CCCC1 | -6% | · | 1% | -44* | · | -2%
O=C(N/N=C/c1c(O)ccc2ccccc12)Nc1ccccc1 | · | -3 | · | · | -14% | ·
COc1cccc(NC(=O)N2CC[C@@H]3[C@H]2c2cc(-c4cccc(C#N)c4)ccc2N(C)[C@@H]3CO)c1 | · | 2 | · | · | · | ·
SMILES | Eya2 inh | PI4K2A block | USP2a block | Coupling enz | USP1-UAF1 inh | GALK inh
COc1cc(C)c2c(c1C=O)Oc1c(c(C)c(O)c3c1C(O)OC3=O)OC2=O (centres undefined) | -7% | ? | -6% | 6 | 16µM* | -15%
CCCC(=O)Nc1cc(OC)c(NC(=O)NC2CCCCC2)cc1OC | -2% | 3 | -2% | -45* | -11% | 6%
O=[N+]([O-])c1ccc(Sc2cccc3cccnc23)cc1 | 23% | -3 | 0% | -42* | -3% | 0%
Cc1cc(C)cc(NC(=O)OC2CC3CC2[C@H]2CCCCN2[C@H]3Cc2ccccc2)c1 (some centres undefined) | · | 3 | · | · | · | ·
CCC[C@H]1OC(=O)[C@@H]2CCCN2C(=O)[C@H]([C@H](C)Cc2ccccc2)NC(=O)[C@@H]2CCCN2C(=O)[C@@H]2CCCN2C(=O)[C@H](C(C)C)OC(=O)[C@@H]2CCCN2C(=O)[C@H](C(C)C)NC(=O)C1(C)C | · | 0 | · | · | · | ·
CCOC(=O)c1c(C)[nH]c(C2=NNC(=Nc3ccccc3)SC2)c1C | -7% | -5 | -8% | -38* | ? | 1%
Cc1ccc2c(c1)CCCN2C(=O)Nc1ccc2c(c1)OCO2 | 5% | -3 | 2% | -40* | -19% | -1%
COc1cc2c(cc1OC)C1O[C@](c3ccsc3)(C2)OC2=C1C(=O)OC1(CCCCC1)C2 | 10%[15.4 µM] | · | 1%[7.66 µM] | -5 | · | ·
O=C(Oc1ccc(-c2cnc3ccccc3n2)cc1)c1ccco1 | 0% | -77* | -1% | 1 | -21% | 15%
O=C1c2cccc3c(N4CCCCC4)ccc(c23)C(=O)N1c1ccccc1O | ? | 2 | 26% | -3 | 28µM* | -2%
O=C(O)c1ccc(N=Nc2c(O)[nH]c3ccccc23)cc1 | 11% | -62* | 0% | -2 | -24% | ·
CCCC(CCC)(C(=O)OCC)C(=O)OCC | · | -5 | · | · | · | ·
COc1cc2c(c(OC)c1OC)C(c1ccc(O)cc1)CC(=O)O2 (centres undefined) | -2% | 4 | 2% | -32* | ? | ·
Nc1ccc2nc(C(F)(F)F)[nH]c2c1 | -11% | 0 | 3% | -6 | -11% | 0%
CCOC(=O)c1nn(-c2ccccc2)c(=O)c2c(N)sc(C)c12 | -26% | · | -1% | · | · | ·
C[C@@H]1CC[C@@]2(OC1)O[C@H]1C[C@H]3[C@@H]4CC[C@H]5C[C@@H](O)CC[C@]5(C)[C@H]4CC(=O)[C@]3(C)[C@H]1[C@@H]2C | · | i | · | · | · | ·
CC(=O)N(CC(=O)N(C)C)c1ccccc1 | · | -1 | · | · | · | ·

Screening data as filed in PubChem BioAssay.
